Molecules are shown by their SMILES. Records with an inconclusive call do not appear. Activity calls are given as the source filed them. The call rests on the fitted dose curve; in most records, active means well fitted activation curve with a large enough effect; inconclusive means small, poorly fitted or top-dose-only effect; inactive means no such curve, though single readings can be large or run the other way.

Chain of Arylsulfatase A (Homo sapiens) (P15289 whole entry, looked up): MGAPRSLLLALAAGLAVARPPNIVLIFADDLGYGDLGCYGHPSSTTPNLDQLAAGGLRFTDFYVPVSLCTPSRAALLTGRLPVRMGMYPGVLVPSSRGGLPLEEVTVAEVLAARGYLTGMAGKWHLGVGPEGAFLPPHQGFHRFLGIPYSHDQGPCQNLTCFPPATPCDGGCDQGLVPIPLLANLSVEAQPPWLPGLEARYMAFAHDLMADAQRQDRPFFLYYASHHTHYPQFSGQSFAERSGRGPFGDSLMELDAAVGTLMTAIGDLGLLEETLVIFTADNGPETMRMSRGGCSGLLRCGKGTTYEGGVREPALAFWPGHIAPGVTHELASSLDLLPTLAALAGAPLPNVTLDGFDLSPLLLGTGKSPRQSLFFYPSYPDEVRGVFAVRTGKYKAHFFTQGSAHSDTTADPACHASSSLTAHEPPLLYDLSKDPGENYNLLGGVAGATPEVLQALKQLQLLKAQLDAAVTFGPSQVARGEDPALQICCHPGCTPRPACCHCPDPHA

This assay has as its target Arylsulfatase A (Homo sapiens) (UniProt P15289). As to the kind of experiment: qHTS screen for enhancers of Arylsulfatase A (ASA1): LOPAC Validation Assay (AID 720538). Conditions: ASA enzyme activity, LOPAC qHTS enhancer assay; series mostly up to 57.5 µM. The gist of the method: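 Cell-based enhancement test: residual ASA activity in SV40-transformed I179S patient fibroblasts is measured by pNCS turnover (0.5mM final, 14h, room temperature) following 48h compound incubation; higher fluorescence indicates activation.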
Take `CC(Cc1ccc(O)cc1)NCC(O)c1cc(O)cc(O)c1` (stereo not drawn): the outcome was inactive.

Regarding `c1ccc(CCCN2CCN(CCOC(c3ccccc3)c3ccccc3)CC2)cc1`, the outcome was inactive.

For the compound `CCCN(CCC)C1CCc2ccc(O)cc2C1` (stereo not drawn), the outcome is “inactive; inhibitor; fitted 0.0338 uM”.

As for `COc1cc(C(O)CN)ccc1O` (stereo not drawn), the result was inactive.

As for `C=CCN1CC[C@]23CCCCC2[C@H]1Cc1ccc(O)cc13` (stereo partly drawn), the outcome was “inactive; inhibitor; fitted 0.0301 uM”.

For `O=C(Cc1ccc(Cl)c(Cl)c1)N1CCCCC1CN1CCCC1` (stereo not drawn), the result was inactive.

Take `CCCCc1ccc(C(=O)O)nc1`: the result was inactive.

For `NC(=NCCC[C@H](N)C(=O)O)N[N+](=O)[O-]`, the result was inactive.

As to `NC(N)=NOCCC(N)C(=O)O` (stereo not drawn), the outcome is “inactive; inhibitor; fitted 2.3934 uM”.

`CC[C@@H](C(N)=O)N1CCCC1=O`: the result was inactive.

In the case of `Cc1nccc2c1[nH]c1ccccc12`, the outcome was inactive.

With `NC1CC1c1ccccc1` (stereo not drawn), the result was inactive.

For the compound `O=C1CCCN1CC#CCN1CCCC1`, the outcome was inactive.

`Oc1ccc2c3c1O[C@H]1c4[nH]c5c(c4C[C@@]4(O)[C@@H](C2)N(CC2CC2)CC[C@]314)C[C@@]1(O)[C@H]2Cc3ccc(O)c4c3[C@@]1(CCN2CC1CC1)[C@H]5O4`: the outcome was inactive.

On to `CC[C@@]1(O)C(=O)OCc2c1cc1n(c2=O)Cc2cc3ccccc3nc2-1`, for which the result was inactive.

On to `C[C@]12CCC3C(CC[C@H]4C[C@H](O)CC[C@]34C)C1CC[C@@H]2C(=O)CO` (stereo partly drawn), for which the outcome is “inactive; inhibitor; fitted 2.3934 uM”.

`CC(=O)NCCc1c[nH]c2ccccc12`: the result was inactive.

In the case of `C#CCOC(=O)C1=CCCN(C)C1`, the outcome was inactive.
